The panel holds about 79,000 compounds, 15% with a hit somewhere; the sample as a whole holds those more often. Cut-off read from the data, not from the text of the source: active = growth inhibition above about 70%; inactive = the rest.
Key:
[1] = NCI Yeast Anticancer Drug Screen. Data for the rad50 strain (AID 155);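 note: 0% = growth of vehicle-only cultures of the same strain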; settings: S. cerevisiae rad50 strain growth inhibition; at 50.0 µM; active compounds read high
Method in brief: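 Growth of the mutant yeast was measured after compound exposure and referenced to vehicle-treated cultures.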

[2] = NCI Yeast Anticancer Drug Screen. Data for the mec2-1 strain (AID 157); settings: S. cerevisiae mec2-1 strain, at 50.0 µM, active compounds read high
Method in brief: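 Cells of the genetically defined mec2-1 yeast strain are incubated with test compound. Inhibition of growth is calculated against vehicle-treated controls.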

[3] = NCI Yeast Anticancer Drug Screen. Data for the sgs1 mgt1 strain (AID 161);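 note: 0% = growth of cultures given vehicle only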; settings: S. cerevisiae sgs1 mgt1 strain, at 50.0 µM, active compounds read high
Method in brief: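 Test agents were incubated with a DNA-repair-mutant yeast strain. Growth was then read and compared against vehicle-treated controls.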

[4] = NCI Yeast Anticancer Drug Screen. Data for the cln2 rad14 strain (AID 165);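 note: 0% = growth equal to vehicle treated cultures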; settings: S. cerevisiae cln2 rad14 strain, at 50.0 µM, active compounds read high
Method in brief: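 The screen exposed genetically defined yeast (cln2 rad14) to test compounds and scored growth inhibition relative to vehicle-treated controls.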

[5] = NCI Yeast Anticancer Drug Screen. Data for the bub3 strain (AID 167); settings: S. cerevisiae bub3 mutant strain, at 50.0 µM, active compounds read high
Method in brief: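 Whole-cell yeast assay. The mutant strain was incubated with compounds, and growth inhibition was determined by comparison with vehicle-treated cells.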

[6] = NCI Yeast Anticancer Drug Screen. Data for the mlh1 rad18 strain (AID 175); settings: S. cerevisiae mlh1 rad18 strain growth inhibition; at 50.0 µM; active compounds read high
Method in brief: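 Compound-treated yeast growth, normalised to vehicle controls. Strain bears defined DNA repair mutations.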

Measured: growth inhibition

O=C1C2C3C=CC(C2C(=O)N1CCl)C1C2C(=O)N(CCl)C(=O)C2C31 (stereo unspecified)
inactive: [1] 4.2% | [2] 21.1% | [3] 7.85% | [4] -5.85% | [5] 13.6% | [6] 18.7%

O=C(O/N=C(\c1ccccc1)C(Br)c1ccccc1)c1ccccc1 (stereo unspecified)
inactive: [1] -2.75% | [2] 10.2% | [3] 2.9% | [4] -2.05% | [5] 8.4% | [6] -2.55%

Cc1n[nH]c(=O)n1Nc1ccccc1
inactive: [1] 13.2% | [2] -7.7% | [3] 9.1% | [4] 13.3% | [5] 1.5% | [6] 6.6%

O=C(O)c1ccc(C(=O)O)nc1
inactive: [1] -39.7% | [2] -4.75% | [3] 0.95% | [4] -14.4% | [5] 4.8% | [6] -1.35%

COc1ccc(/C=C/C(=O)C(CN(C)C)CN(C)C)cc1OC
inactive: [1] -0.95% | [2] -6.7% | [3] -25.2% | [4] -4.8% | [5] -6.55% | [6] -16.4%

COC1CCC(O)C(C=Nc2ccccc2)C1 (stereo unspecified)
inactive: [1] 4.8% | [2] -1.85% | [3] -11.8% | [4] 4.35% | [5] 8.5% | [6] -18.8%

CCOC(CCc1c(C)nc[nH]c1=O)OCC
inactive: [1] -1.8% | [2] 3.7% | [3] -2.35% | [4] -35.4% | [5] 16.2% | [6] -7.9%

CC1=CC(=Nc2ccc(N(C)C)cc2)C(C)=CC1=O
inactive: [1] -11.1% | [2] -28.3% | [3] -2.4% | [4] -30.6% | [5] 5.4% | [6] -4.35%

Nc1nc2nc(C(=O)O)c(=S)[nH]c2c(=O)[nH]1
inactive: [1] 11.1% | [2] 3.8% | [3] 1.9% | [4] -10.9% | [5] 7.6% | [6] -8.25%

CC1(C)C2CC3C(=CCCC3C(=O)O)C1C2 (stereo unspecified)
inactive: [1] 11.4% | [2] 15.3% | [3] -8.55% | [4] 9.8% | [5] 11.1% | [6] 12.8%

CCC1CCC(Cc2ccncc2)CC1 (stereo unspecified)
inactive: [1] 3.65% | [2] -7.4% | [3] -11.9% | [4] -78.9% | [5] 13.4% | [6] -0.9%

CCCCCCCCCCCCCCCCOc1ccc(/C=N/Nc2ccccc2)cc1OC
inactive: [1] -20.1% | [2] -22.2% | [3] -25.9% | [4] 0.95% | [5] -32% | [6] -13.6%

CNCCCCCNC
inactive: [1] -7% | [2] -10.6% | [3] -1.05% | [4] -5.45% | [5] -0.2% | [6] 19.2%

CCOCCC(=O)OCCC(C)OC (stereo unspecified)
inactive: [1] 4.95% | [2] 11% | [3] 11.2% | [4] -26.4% | [5] -58.1% | [6] -37.2%

c1ccc(COC2COC(c3ccccc3)OC2)cc1 (stereo unspecified)
inactive: [1] 5.95% | [2] -35% | [3] 0.7% | [4] 16.9% | [5] 7.45% | [6] 3.15%

CCOC(=O)c1c[nH]c2cc(Cl)cc(OC)c2c1=O
inactive: [1] -11.3% | [2] -5.6% | [3] -1% | [4] -32.9% | [5] -7.35% | [6] -17%

COc1ccc(C2(O)c3ccccc3C(=O)c3ccc(OC)cc32)cc1 (stereo unspecified)
inactive: [1] -3.15% | [2] -10.6% | [3] 4.15% | [4] 14.8% | [5] -11.1% | [6] -10.5%

COc1cccc(Oc2c(O)c3ccc(OC)cc3oc2=O)c1
inactive: [1] 1% | [2] 11.2% | [3] -2.1% | [4] 27.2% | [5] 0.05% | [6] 8.75%

Cc1c(F)cc(I)cc1[N+](=O)[O-]
inactive: [1] -3.7% | [2] -9.1% | [3] -11% | [4] 6.9% | [5] 1% | [6] -16.6%

CCOC(=O)C1CC1Cc1ccccc1 (stereo unspecified)
inactive: [1] -18.1% | [2] -9.95% | [3] -2.2% | [4] -7.2% | [5] 6.05% | [6] -2.95%

COc1ccc(C(=O)O)cc1
inactive: [1] 12.3% | [2] -19.8% | [3] -32.7% | [4] -41% | [5] -2.9% | [6] -4.25%

From PubChem BioAssay (NCI)
